Source: the supplement of paper PMC9023506
Counter-ions that a name gives are not always drawn.

tested on: Danio rerio larvae (5 dpf); assay: optomotor response to fast red moving lines, difference vs DMSO (percentage points (treated minus DMSO)); higher = more of the behaviour than the DMSO vehicle control; conditions: 10 µM; exposure time: 3 h pre-incubation + 3 h imaging
Method: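 5-dpf wild-type zebrafish larvae were imaged in 96-well plates. They were treated with 190 Tocris FDA-approved drugs at 10 µM (1 µl/ml DMSO) for 3 h before and 3 h during imaging at 28.5 °C, 48 larvae per drug. Automated image analysis gave % time moving and optomotor responses. Values are drug group mean minus DMSO vehicle mean (n=844), in percentage points, for 10 behaviours.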

Compared with `Nc1cccc2c1CN(C1CCC(=O)NC1=O)C2=O` (stereo not given) [Lenalidomide], `CCOC(=O)c1ncn2c1CN(C)C(=O)c1cc(F)ccc1-2` [Flumazenil] is higher in optomotor response: -0.414 for the first, 9.89 for the second.

Compared with `NS(=O)(=O)Cc1noc2ccccc12` [Zonisamide], `CC(=O)Oc1ccccc1C(=O)O` [Aspirin] is lower in optomotor response: -0.856 for the first, -7.85 for the second.

Going from `CC(C)(C#N)c1cc(Cn2cncn2)cc(C(C)(C)C#N)c1` [Anastrozole] to `CC(C)(C(=O)c1cccnc1)c1cccnc1` [Metyrapone], the optomotor response falls from -1.59 to -11.5.

First: CN/C(=N\CCSCc1nc[nH]c1C)NC#N [Cimetidine]
Second: Cc1cccc(C)c1OCC(C)N (stereo not given) [Mexiletine hydrochloride]
The optomotor response of the first is lower: -7.27 for the first, 0.599 for the second.

Going from `OCCN1C[C@H](O)[C@@H](O)[C@H](O)[C@H]1CO` [Miglitol] to `Nc1ncn([C@@H]2O[C@H](CO)[C@@H](O)[C@H]2O)c(=O)n1` [5-Azacytidine], the optomotor response rises from -3.78 to 1.5.

Compared with `Nc1nc(NC2CC2)c2ncn([C@H]3C=C[C@@H](CO)C3)c2n1` [Abacavir hemisulfate], `Nc1nc2c(ncn2COCCO)c(=O)[nH]1` [Acyclovir] is higher in optomotor response: -1.18 for the first, 4.83 for the second.

First: CC(=O)NC[C@H]1CN(c2ccc(N3CCOCC3)c(F)c2)C(=O)O1 [Linezolid]
Second: N[C@@H]1[C@H]2CN(c3nc4c(cc3F)c(=O)c(C(=O)O)cn4-c3ccc(F)cc3F)C[C@@H]12 [Trovafloxacin mesylate]
The optomotor response of the first is higher: 5.73 for the first, -4.84 for the second.

First: CCc1ccc(CCOc2ccc(CC3SC(=O)NC3=O)cc2)nc1 (stereo not given) [Pioglitazone hydrochloride]
Second: CN(CCOc1ccc(CC2SC(=O)NC2=O)cc1)c1ccccn1 (stereo not given) [Rosiglitazone]
The optomotor response of the first is higher: -6.55 for the first, -14.3 for the second.

Going from `CC(c1cc2ccccc2s1)N(O)C(N)=O` (stereo not given) [Zileuton] to `CN(C)CC/C=C1/c2ccccc2COc2ccc(CC(=O)O)cc21` [Olopatadine hydrochloride], the optomotor response rises from -16.8 to 5.8.

First: CCCc1nn(C)c2c(=O)[nH]c(-c3cc(S(=O)(=O)N4CCN(C)CC4)ccc3OCC)nc12 [Sildenafil citrate]
Second: CC(C)Nc1cccnc1N1CCN(C(=O)c2cc3cc(NS(C)(=O)=O)ccc3[nH]2)CC1 [Delavirdine mesylate]
The optomotor response of the first is higher: -12.3 for the first, -17 for the second.

First: C[C@H]1O[C@H](O[C@H]2[C@H](O)[C@@H](O)[C@@H](O[C@H]3[C@H](O)[C@@H](O)C(O)O[C@@H]3CO)O[C@@H]2CO)[C@H](O)[C@@H](O)[C@@H]1N[C@H]1C=C(CO)[C@@H](O)[C@H](O)[C@H]1O (stereo not given in full) [Acarbose]
Second: CCCC1O[C@@H]2C[C@H]3[C@@H]4CCC5=CC(=O)C=C[C@]5(C)[C@H]4[C@@H](O)C[C@]3(C)[C@]2(C(=O)CO)O1 (stereo not given in full) [Budesonide]
The optomotor response of the first is higher: 12.4 for the first, 0.572 for the second.

First: COc1c(C)c2c(c(O)c1C/C=C(\C)CCC(=O)OCCN1CCOCC1)C(=O)OC2 [Mycophenolate mofetil]
Second: COC(=O)C1=C(C)NC(C)=C(C(=O)OC(C)C)C1c1cccc2nonc12 (stereo not given) [Isradipine]
The optomotor response of the first is higher: 2.27 for the first, -16.6 for the second.

First: CNCc1ccc(-c2[nH]c3cc(F)cc4c3c2CCNC4=O)cc1 [Rucaparib camsylate]
Second: CCOc1nc2cccc(C(=O)O)c2n1Cc1ccc(-c2ccccc2-c2noc(=O)[nH]2)cc1 [Azilsartan]
The optomotor response of the first is higher: 3.57 for the first, -3.36 for the second.

First: CN(C)C(=N)NC(=N)N [Metformin hydrochloride]
Second: CCCN(CCC)S(=O)(=O)c1ccc(C(=O)O)cc1 [Probenecid]
The optomotor response of the first is higher: 10.2 for the first, -11.6 for the second.

Going from `OCCN(CCO)c1nc(N2CCCCC2)c2nc(N(CCO)CCO)nc(N3CCCCC3)c2n1` [Dipyridamole] to `O=c1n(CCCN2CCN(c3cccc(Cl)c3)CC2)nc2ccccn12` [Trazodone hydrochloride], the optomotor response falls from 7.3 to 5.34.

Compared with `COc1ccc(-c2ccc3cc(C(=O)O)ccc3c2)cc1C12CC3CC(CC(C3)C1)C2` [Adapalene], `CCOc1nc2cccc(C(=O)O)c2n1Cc1ccc(-c2ccccc2-c2nnn[nH]2)cc1` [Candesartan] is higher in optomotor response: -11.7 for the first, 1.2 for the second.

First: CCCCCCCCc1ccc(CCC(N)(CO)CO)cc1
Second: CCCCC(=O)N(Cc1ccc(-c2ccccc2-c2nnn[nH]2)cc1)[C@H](C(=O)O)C(C)C [Valsartan]
The optomotor response of the first is higher: 10.4 for the first, -0.58 for the second.

Going from `CN(C)CCc1c[nH]c2ccc(C[C@H]3COC(=O)N3)cc12` [Zolmitriptan] to `CN1CC2c3ccccc3Oc3ccc(Cl)cc3C2C1` (stereo not given) [Asenapine maleate], the optomotor response falls from -9.74 to -11.9.

Going from `Cc1nnc(C(C)C)n1C1C[C@H]2CC[C@@H](C1)N2CC[C@H](NC(=O)C1CCC(F)(F)CC1)c1ccccc1` (stereo in doubt) [Maraviroc] to `C[C@]12CCC(=O)C=C1CC[C@@H]1[C@@H]2[C@@H](O)C[C@@]2(C)[C@H]1CC[C@]2(O)C(=O)CO` [Hydrocortisone], the optomotor response falls from 6.43 to -1.8.

Compared with `CO[C@H]1/C=C/O[C@@]2(C)Oc3c(C)c(O)c4c(O)c(c5c(nc6cc(C)ccn65)c4c3C2=O)NC(=O)/C(C)=C\C=C\[C@H](C)[C@H](O)[C@@H](C)[C@@H](O)[C@@H](C)[C@H](OC(C)=O)[C@@H]1C` [Rifaximin], `CCOc1ccccc1OCCN[C@H](C)Cc1ccc(OC)c(S(N)(=O)=O)c1` [Tamsulosin hydrochloride] is lower in optomotor response: -3.87 for the first, -10.3 for the second.
